# Measurements from PubChem BioAssay (NCI).
# Compounds without any hit were thinned out: in the full panel of roughly 79,000, 15% have a hit. Unmarked numbers belong to inactive results. Active and inactive are the calls of the source. No stated cut-off is given here; in the data, active means growth inhibition above about 70%; inactive means the rest.
# Columns and labels:
# [1] = NCI Yeast Anticancer Drug Screen. Data for the rad50 strain (AID 155);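 further: 0% = growth of vehicle-only cultures of the same strain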; settings: S. cerevisiae rad50 strain growth inhibition, hits give high values
# In short: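 Genetically altered yeast (DNA repair pathway); compound treatment; growth inhibition vs vehicle ctrl.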
# [2] = NCI Yeast Anticancer Drug Screen. Data for the mec2-1 strain (AID 157); settings: S. cerevisiae mec2-1 strain, hits give high values
# In short: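 Test agents were screened against the mec2-1 yeast strain, with defined DNA repair or cell cycle alteration. Growth was scored as inhibition against vehicle-only controls.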
# [3] = NCI Yeast Anticancer Drug Screen. Data for the sgs1 mgt1 strain (AID 161);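 further: 0% = growth of cultures given vehicle only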; settings: S. cerevisiae sgs1 mgt1 strain, hits give high values
# In short: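 Genetically altered yeast, compound exposure, growth inhibition relative to vehicle.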
# [4] = NCI Yeast Anticancer Drug Screen. Data for the cln2 rad14 strain (AID 165);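 further: 0% = growth equal to vehicle treated cultures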; settings: S. cerevisiae cln2 rad14 strain, hits give high values
# In short: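 Growth of compound-exposed yeast (cln2 rad14 genotype) measured and expressed as inhibition relative to vehicle.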
# [5] = NCI Yeast Anticancer Drug Screen. Data for the bub3 strain (AID 167); settings: S. cerevisiae bub3 mutant strain, hits give high values
# In short: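 Yeast carrying a defined mutation is treated with each compound, and growth is compared with that of vehicle-exposed cells to give inhibition.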
# [6] = NCI Yeast Anticancer Drug Screen. Data for the mlh1 rad18 strain (AID 175); settings: S. cerevisiae mlh1 rad18 strain growth inhibition, hits give high values
# In short: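 In this whole-cell yeast screen, a strain with altered DNA damage repair is challenged with compound, and its growth is measured against matched vehicle-treated controls.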
# [7] = at 5.0 µM (retest, dose inferred, filed as 0.5)
# [8] = at 50.0 µM (retest, dose inferred, filed as 5.0)
SMILES,"growth inhibition [1, 7]","growth inhibition [1, 8]",growth inhibition ([1]; at 50.0 µM),"growth inhibition [2, 7]","growth inhibition [2, 8]",growth inhibition ([2]; at 50.0 µM),"growth inhibition [3, 7]","growth inhibition [3, 8]",growth inhibition ([3]; at 50.0 µM),"growth inhibition [4, 7]","growth inhibition [4, 8]",growth inhibition ([4]; at 50.0 µM),"growth inhibition [5, 7]","growth inhibition [5, 8]",growth inhibition ([5]; at 50.0 µM),"growth inhibition [6, 7]","growth inhibition [6, 8]",growth inhibition ([6]; at 50.0 µM)
CC(C)[C@@H]1CC[C@@H](C)C[C@H]1OC(=O)NN,-8%,72% (active),89.5% (active),-30%,53%,90.3% (active),-8%,70% (active),91.2% (active),1%,-2%,59.6%,6%,84% (active),80.5% (active),-6%,68%,95.3% (active)
C=CCNC(=S)N/N=C(/c1ccccn1)C(C)C,1%,40%,89.8% (active),-1%,36%,98.5% (active),-2%,80% (active),96.9% (active),-4%,28%,91.3% (active),-2%,41%,96.3% (active),-2%,69%,96% (active)
Cn1c2nc(-[n+]3ccc(-c4ccccc4)cc3)nc-2c([O-])n(C)c1=O,3%,3%,-7.35%,-3%,8%,2.95%,1%,-4%,9.9%,-3%,1%,72.3% (active),-1%,-3%,-2%,-1%,16%,-7.5%
CCCCCN(CCCCC)C(=S)Nc1ccccc1,-36%,67%,84.9% (active),-5%,85% (active),80.5% (active),-19%,83% (active),77% (active),-22%,74% (active),80.9% (active),1%,94% (active),87.8% (active),-4%,90% (active),89.4% (active)
C(#Cc1ccccc1)Sc1ccccc1,6%,4%,12.9%,-9%,14%,31.1%,1%,18%,65.7%,6%,6%,23.1%,29%,9%,-30.8%,4%,11%,56.4%
CC(=O)c1c(O)c(C)c(O)c2c1OC1=CC(=O)c3c(C)noc3C12C (stereo not given),-1%,10%,24.9%,-3%,7%,26.1%,-2%,10%,-2.55%,10%,16%,25.3%,-9%,1%,12.8%,-1%,10%,54.1%
CCCC(Sc1ccccc1)c1ccccc1NC(C)=O (stereo not given),1%,31%,85.5% (active),0%,8%,58.9%,1%,26%,89.9% (active),6%,33%,37%,6%,41%,45.6%,2%,15%,67.5%
CCCCCCCCCCCC[N+]1(C)CCCC1c1cccnc1 (stereo not given),19%,97% (active),50.5%,13%,98% (active),97.5% (active),4%,98% (active),51.9%,5%,98% (active),94.3% (active),27%,92% (active),97.5% (active),19%,97% (active),96.9% (active)
COc1ccc(C2SCC(=O)N2c2ccc(-c3ccc(-n4c(-c5ccccc5)nc5ccccc5c4=O)cc3)cc2)cc1 (stereo not given),0%,33%,21.6%,1%,28%,34.1%,7%,57%,57.4%,42%,41%,13.5%,24%,69%,70.9% (active),18%,68%,58.1%
CCCCCCC(O)(CCCCCC)CCCCCC,-1%,-34%,83.3% (active),-3%,-34%,32.8%,-3%,-31%,42.8%,1%,-41%,23.9%,0%,-12%,5.3%,1%,-31%,44.1%
